# HT1080 IDH1KD tx: HT-1080 IDH1 knockdown cell toxicity (counter line) | HT-1080 IDH1 knockdown viability, ATP luminescence, 48 h | Potency, µM (titrated, usually from 46.1 µM), without a hit: at the highest dose activity, negative = toxicity, hits mostly cytotoxic | 2% of 360,000 active;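 further: 0% = DMSO wells and -100% = cell-free medium wells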
#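 Luminescent ATP read-out (CellTiter-Glo, 10 min at room temperature) after 48 h compound exposure at 37 °C gave viability of IDH1-knockdown HT-1080 cells. Activity was normalised to DMSO and cell-free wells, then fitted as concentration-response curves.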
# KB-V1 MDR tox: KB-V1 MDR subline cytotoxicity; KB-V1 MDR cells viability, CellTiter-Glo, 72 h; Potency, µM (series often up to 46.1 µM), actives largely listed as cytotoxic; AID 1347076; 3.4% of 400,000 active; further: on the % scale 0 is the no-effect control and ±100 the full control effect; nearly all actives have a fitted effect of over 60% in size
#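 Readout: CellTiter-Glo luminescence, 10 min after addition. Cells: KB-V1 MDR subline, 72 h at 37 degrees C with compound. Analysis: corrected, normalized data fitted to concentration-effect curves.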
# SW480 rerep: DNA re-replication induction in SW480 cells; 1.8% of 340,000 active; Potency, µM (titrated, usually from 46.1 µM), inactives show top-dose re-replication activation, usual class: activators; SW480 DNA re-replication, Hoechst DNA content imaging, 48 h; further: % of control where 0% means no effect; nearly all actives have a fitted effect of over 55% in size
#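 DNA re-replication was detected as more nuclei of elevated Hoechst intensity after 48 hr exposure to compound (23 nL pinned per well of 250 cells).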
# MCF10A rereplic: induces DNA re-replication in MCF 10a normal breast cells. MCF 10A DNA re-replication, Hoechst nuclear intensity, 48 h. Potency, µM (highest dose often 46.1 µM), for the others: top-dose activity, positive = re-replication, usual class: activators. 2.9% of 350,000 active. AID 624296; further: % of control where 0% means no effect; nearly all actives have a fitted effect of over 50% in size
# HT1080-NT tox: kills 2HG-producing HT-1080-NT fibrosarcoma cells; HT-1080-NT fibrosarcoma viability, CellTiter-Glo ATP luminescence, 48 h; Potency, µM (top dose mostly 46.1 µM), without a hit: at the highest dose activity, negative = less viability, hits mostly cytotoxic; 1.6% of 360,000 active;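 further: NT is the 2HG producing partner of a matched IDH1 knockdown line; 0% = DMSO-treated cells and -100% = media-only wells without cells; nearly all actives have a fitted effect of over 55% in size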
#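 Read-out is CellTiter-Glo luminescence after 10 minutes at room temperature, following 48 hours' compound treatment of HT-1080-NT cells (750 cells/well, RPMI, 5% FBS, 37 degrees C).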
# KB-3-1 cytotox: KB-3-1 parental cell cytotoxicity; KB-3-1 viability, CellTiter-Glo ATP luminescence, 72 h; Potency, µM (doses to about 46.1 µM), usual class: cytotoxic; 1.4% of 400,000 active; further: on the % scale 0 is the no-effect control and ±100 the full control effect; nearly all actives have a fitted effect of over 60% in size
#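 Multi-concentration cytotoxicity screen in KB-3-1 cells grown in DMEM lacking phenol red with 10% FBS. After 72 h at 37 °C with compound, ATP-dependent luminescence was recorded.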
# Numbers without * were called inactive; i = inactive; ? = inconclusive; . = not tested or not shown; [ ] = dose if it differs, or a comment. Sampled rows, rich in hits. Any-hit rate of the full collection: about 7.9%. The call rests on the fitted dose curve; in most records, active means well fitted curve in the direction sought with a large enough effect; inconclusive means small, poorly fitted or top-dose-only effect, or another doubt; inactive means no such curve, though single readings can be large; an effect the other way counts as inactive or inconclusive. Potency means the concentration at half of the fitted maximal effect.
SMILES,HT1080 IDH1KD tx,KB-V1 MDR tox,SW480 rerep,MCF10A rereplic,HT1080-NT tox,KB-3-1 cytotox
O=C(COC(=O)c1cccc(Br)c1)Nc1ccc2[nH]c(=O)[nH]c2c1,12%,i,-4%,1%,1%,i
C=CCn1c(-c2cccn(Cc3cccc(Cl)c3)c2=O)n[nH]c1=S,-4%,23µM*,-4%,6%,-5%,i
CCc1nc(Nc2ccncc2)c2oc3ccccc3c2n1,23µM*,i,18µM*,?,?,8.2µM*
COc1ccc(CCN(C(=O)C(F)(F)F)C(C(=O)NC2CCCC2)c2cccs2)cc1OC (stereo unspecified),-10%,9.2µM*,19%,-7%,-20%,i
CCOc1ccc(CCNC(=O)c2ccc(CS(=O)(=O)Cc3ccccc3Cl)o2)cc1OCC,.,?,.,.,.,i
O=Cc1cc2cc3c(cc2nc1Cl)OCCO3,-2%,i,-6%,-4%,7%,i
CCN1CCCC1CNCC(O)COc1ccc(C(C)(C)C)cc1C (stereo unspecified),?,i,?,9.2µM*,-28%,i
CCCCn1nc(NC(=O)CCC)c2cc3cc(OC)ccc3nc21,-14%,?,?,?,-14%,i
CC(=O)OC1(C(C)=O)CCC2C3CC(C(F)(F)F)C4=CC(=O)CCC4(C)C3CCC21C (stereo unspecified),21µM*,i,?,159%,18µM*,i
CCOc1ccc(N/C=C/C(=O)c2ccccc2)c([N+](=O)[O-])c1,?,?,0%,7%,?,16µM*
O=S(=O)(c1ccccc1)c1ncc(C(F)(F)F)cc1Cl,16µM*,i,?,6.3µM*,?,i
O=C(CC1C(=O)NCCN1Cc1cccc(C(F)(F)F)c1)NCCc1cnccn1 (stereo unspecified),0%,i,-8%,13%,1%,i
CC(=O)NC(c1cccs1)c1cc([N+](=O)[O-])c2cccnc2c1O (stereo unspecified),10µM*,i,?,?,?,?
C=CCc1ccc(OCCOc2cccc3ccc(C)nc23)c(OC)c1,?,?,?,12µM*,?,?
O=C1CC(c2cccc([N+](=O)[O-])c2)c2c(ccc3ccccc23)N1 (stereo unspecified),12µM*,5.8µM*,?,?,?,?
O=C(NCc1ccccc1)NC1(C(=O)N2CCN(c3ncccn3)CC2)CCCCC1,0%,i,4%[9.22 µM],23µM*,1%,i
Nc1nc2nc(-c3cccs3)cc(C(F)(F)F)n2n1,15%,i,?,21µM*,13%,i
Cc1ccc(C(=O)N2CCN3C(=O)c4ccccc4C23c2ccccc2)cc1 (stereo unspecified),25%,i,-1%,-3%,7%,i
O=C(Nc1cccc(C(F)(F)F)c1)C1Cc2c(-c3ccccc3)ccnc2O1 (stereo unspecified),23µM*,i,.,.,?,i
CCCCN1C=CC(=C2C(=O)c3ccccc3C2=O)C=C1,23µM*,?,-5%,-4%,16µM*,i
CCOC(=O)Nc1nc2ccc(Cn3cccc3)cc2[nH]1,?,1.2µM*,1.3µM*,3.3µM*,3.3µM*,0.58µM*
COc1ccc(NC(=O)COC(=O)c2c3c(nc4ccccc24)CCCC3)cc1Cl,?,16µM*,-7%[9.22 µM],?,?,i
CCOc1ccc(NC(=O)N(CCC(C)C)C2CCN(C(C)=O)CC2)cc1,-1%,18µM*,-2%,-11%,8%,i
COc1cc(OC)nc(NC(=O)CN2CCN(c3ccc(F)cc3)CC2)n1,-8%,23µM*,-12%,5%,6%,i
Cc1cccc(OCCN2CSC(=S)N(C)C2)c1,?,10µM*,?,5.8µM*,18µM*,8.2µM*
SMILES,HT1080 IDH1KD tx,KB-V1 MDR tox,SW480 rerep,MCF10A rereplic,HT1080-NT tox,KB-3-1 cytotox
O=c1cc(-c2ccccc2Cl)oc2cccc(O)c12,13%,i,0%,6%,12%,i
COc1ccc(C(=O)CSc2ccc(-c3ccccc3)nn2)cc1,-2%,i,-3%,1%,1%,i
COc1ccc(CCNC(=O)c2cc3c(-c4ccc(OC)c(OC)c4)nn(C)c3s2)cc1OC,.,?,.,.,.,i
CC1(C)Cc2ccccc2-c2nnc(SCC(=O)Nc3ccc4c(c3)OCO4)n21,-2%,4.1µM*,1%,6%,1%,i
O=C(NCCCN1CCOCC1)c1cc(-c2ccc(Br)cc2)nc2ccccc12,-19%,i,6%,9%,-15%,i
COC(=O)c1sccc1NC(=O)CSc1ccccc1N,-4%,i,-54%,?,-6%,i
COc1ccc(N(CC(=O)Nc2ccc3c(c2)OCO3)S(=O)(=O)c2ccccc2)cc1,12%,i,-11%,-1%,12%,i
CC(C)NC(=O)c1[nH]nc2c1CCc1ccccc1-2,-4%,i,?,6%,3%,i
C=CCCC1CN(CCCC)S(=O)(=O)c2c(F)cccc2O1 (stereo unspecified),-2%,i,26%,3%,9%,i
CCN(CC)c1nc(C#N)cc(-c2ccc(OC)cc2)n1,?,5.8µM*,12µM*,15µM*,?,7.3µM*
NS(=O)(=O)c1ccc(CNC(=O)Cc2ccccc2[N+](=O)[O-])cc1,-1%,i,17%,5%,-1%,i
CC(C)c1ccc(-c2noc(SCC(=O)N3CCCCC3C)n2)cc1 (stereo unspecified),.,i,.,.,.,i
Cc1cc(Oc2ccccc2F)nc(NCc2ccccc2)n1,-18%,?,?,29%,-6%,?
Clc1cccc(CSc2ccc(-c3cccs3)nn2)c1,.,i,.,.,.,?
Cc1nc(N2CCN(C(=O)c3ccco3)CC2)c2c3c(sc2n1)CCC3,-29%,8.2µM*,-4%,0%,-29%,?
CCCC1S/C(=N/N=C/c2ccc(OC)cc2)N(Cc2ccccc2)C1=O (stereo unspecified),-8%,i,-3%[9.22 µM],?,2%,i
COc1ccccc1OCCn1cc(/C=C(\C#N)C(=O)NCc2cccs2)c2ccccc21,-1%,18µM*,-14%,-6%,-1%,i
N#C/C(=C\c1ccc(N2CCOCC2)o1)C(=O)NC1CCCCC1,-1%,i,-5%,11%,8%,?
COc1ccc(-c2csc(C(C)(O)c3cccc(OC)c3)n2)cc1 (stereo unspecified),?,?,.,.,-14%,i
CN(C)C(=O)/C(C#N)=C\c1cc(Br)c(Sc2ccc(Cl)cc2)o1,5%,16µM*,2%,4%,-18%,i
CN(C)c1nc(N/N=C/c2c[nH]c3ccccc23)nc(N2CCOCC2)n1,-19%,i,15µM*,19%,-19%,i

# Compound activity: PubChem BioAssay, National Center for Advancing Translational Sciences (NCATS)
